High-throughput results (PubChem)
A selection: hits, their analogues and other compounds. The true share with any hit is near 10%.
RORg inh – qHTS for inhibitors of ROR gamma transcriptional activity | Nuclear receptor ROR-gamma (Mus musculus), P51450 | Drosophila S2 Gal4-RORgamma UAS-luciferase reporter, 20 h | Potency, µM (top dose mostly 53.6 µM), most hits filed as inhibitors | 5.4% of 310,000 active; also: nearly all actives have a fitted effect of over 60% in size
Target sequence (P51450 whole entry, looked up, the tested form may be a part): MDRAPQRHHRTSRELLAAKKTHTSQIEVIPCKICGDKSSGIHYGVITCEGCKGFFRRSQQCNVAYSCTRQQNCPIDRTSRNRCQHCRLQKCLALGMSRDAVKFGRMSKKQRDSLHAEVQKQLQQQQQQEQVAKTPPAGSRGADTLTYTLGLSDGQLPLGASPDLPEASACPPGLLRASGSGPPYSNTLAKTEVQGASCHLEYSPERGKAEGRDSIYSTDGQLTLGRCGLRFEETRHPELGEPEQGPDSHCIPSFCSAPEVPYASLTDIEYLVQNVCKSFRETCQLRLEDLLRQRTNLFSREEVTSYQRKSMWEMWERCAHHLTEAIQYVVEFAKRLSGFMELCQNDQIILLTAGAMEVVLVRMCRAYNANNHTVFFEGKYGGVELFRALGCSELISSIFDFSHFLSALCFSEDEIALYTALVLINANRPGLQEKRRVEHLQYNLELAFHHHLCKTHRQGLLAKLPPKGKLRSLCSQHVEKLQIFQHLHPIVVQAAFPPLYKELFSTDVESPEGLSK
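Drosophila S2 cells stably expressing Gal4-DBD/mouse RORγ fusion under metallothionein promoter plus UAS-luciferase; compound 1 h, then 700 uM CuSO4 induction for 20 h at ambient temperature; inhibition read as reduced luminescence.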
SW480 rereplic – A quantitative high throughput screen for small molecules that induce DNA re-replication in SW480 colon adenocarcinoma cells. SW480 DNA re-replication, Hoechst DNA content imaging, 48 h. Potency, µM (series often up to 46.1 µM), usual class: activators. 1.8% of 340,000 active. AID 624297, 2012; also: nearly all actives have a fitted effect of over 55% in size
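250 cells/well; 23 nL cpd via pin tool; 48 hr, 37 C, 5% CO2; Hoechst 40 min; imager read of total nuclear intensity, ex 405/em 500-530 nm.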
MCF10A rereplic – A quantitative high throughput screen for small molecules that induce DNA re-replication in MCF 10a normal breast cells; 2.9% of 350,000 active; Potency, µM (highest dose often 46.1 µM), most hits filed as activators; MCF 10A DNA re-replication, Hoechst nuclear intensity, 48 h; also: nearly all actives have a fitted effect of over 50% in size
ELG1 DNA repair – qHTS screen for small molecules that inhibit ELG1-dependent DNA repair in human embryonic kidney (HEK293T) cells expressing luciferase-tagged ELG1 | HEK293T ELG1-luciferase reporter, luminescence, 16 h; DNA damage induced by 5-fluorouridine | Potency, µM (series often up to 46.1 µM), actives largely listed as inhibitors | 2.3% of 330,000 active; also: nearly all actives have a fitted effect of over 55% in size
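5-Fluorouridine DNA damage + compound/DMSO, 2,000 cells/well, 16 h, 37 °C/5% CO2. ONE-Glo, 30 min RT, luminescence. Readout = decrease in reporter signal.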
Gal4-VP16 FLuc – VP16 counterscreen qHTS for inhibitors of ROR gamma transcriptional activity | Drosophila S2 Gal4-VP16 UAS-luciferase, luminescence, 20 h | Potency, µM (doses to about 53.6 µM), most hits filed as inhibitors | 3.5% of 310,000 active;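 also: Gal4-VP16 expression switched on by copper sulfate through the metallothionein promoter; nearly all actives have a fitted effect of over 50% in size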
Hits are given with their value; - = inactive; ? = inconclusive; . = not tested or not shown; ! = a repeat was not active; [ ] = dose if it differs, or a comment. Calls follow the shape of the dose curve; as a rule, active = well fitted curve in the direction sought with a large enough effect; inconclusive = small, poorly fitted or top-dose-only effect, or another doubt; inactive = no such curve, though single readings can be large; an effect the other way counts as inactive or inconclusive.

SMILES	RORg inh	SW480 rereplic	MCF10A rereplic	ELG1 DNA repair	Gal4-VP16 FLuc
CCn1nc(NC(=O)c2cccnc2)c2cc3cccc(C)c3nc21	-	?	7.1µM	-	-
Cc1c(O)ccc2c(CN(C)Cc3ccccc3)cc(=O)oc12	-	18µM	-	13µM	?
COc1ccc(C2=NOC(C(=O)NCc3cccs3)C2)cc1 (centres undefined)	-	-	9.2µM	?	-
CCOc1ccc(C2C(C(=O)c3ccco3)=C(O)C(=O)N2CCN2CCOCC2)cc1 (centres undefined)	-	-	-	?	-
CCOC(=O)c1c(NC(=O)CN2CCCCC2)sc(CN(C)C)c1-c1ccccc1	-	16µM	26µM	-	-
CCOc1cc(CN2CCN(C(=O)c3cccc4ccccc34)CC2)ccc1OC	-	?	-	14.6µM	-
COc1cc2c(c(OC)c1OC)-c1ccc(OC)c(=O)cc1[C@@H](NC=O)CC2	-	.	.	.	-
Cc1ccccc1-n1cnc2c(sc3nc(N4CCOCC4)c4c(c32)CCCC4)c1=O	-	-	?	?	-
COCCn1c(N)c(C(=O)NCc2cccs2)c2nc3ccccc3nc21	-	?	8.2µM	?	-
CN1C(=O)C(C)(C)c2cc(S(=O)(=O)NCC3CCC(C(=O)NCc4ccc(F)cc4)CC3)ccc21 (centres undefined)	-	-	-	-	-
CC(=O)NC(NC(C)=O)c1cccc(OCc2ccccc2)c1	-	-	-	-	-
Fc1ccc(-n2c(CN3CCCCC3)n[nH]c2=S)cc1	?	-	-	-	-
COc1ccc(C(=O)NC(=S)Nc2nc(-c3ccc(OC)c(Br)c3)cs2)cc1Br	-	-	-	-	-
Cc1cccc(C(=O)OCC(=O)c2c(N)n(CC(C)C)c(=O)n(C)c2=O)c1O	.	-	-	?	.
COc1ccc(CCNC(=O)c2cc3c(=O)n(C)c4ccccc4c3n2C)c(OC)c1	-	-	-	?	-
S=C(Nc1ccc(Br)cc1)Nc1ccc2c(c1)OCCO2	17.8µM	-	-	?	?
Cc1ccc(C(=O)/C=C2/NC(=O)CS2)cc1	?	-	-	?	?
O=C1NCCN/C1=C\C(=O)c1ccc(Br)cc1	-	-	-	?	-
Cc1cc(N/N=C/c2ccc([N+](=O)[O-])o2)nc2ccccc12	11µM	?	-	-	?
CCOC(=O)c1cnc(-n2nc(C)cc2C)nc1NCc1ccc2c(c1)OCO2	3.5µM	?	?	21µM	3.2µM
CCCN(CCC)c1nc(N)nc(-c2cc(Cl)ccc2OC)n1	16µM	-	-	-	-
CCOc1ccc(C2C(C(=O)c3ccc(C)o3)=C(O)C(=O)N2c2nc(C)c(C(=O)OC)s2)cc1 (centres undefined)	1.12µM	-	?	?	-
Cc1[nH]nc(-c2ccc(O)cc2O)c1-c1ccc(Cl)cc1	13µM	-	-	-	22µM
COc1ccc(Nc2nc(N3CCCC3)c3ccccc3n2)cc1	?	-	?	9.2µM	?
NS(=O)(=O)c1ccc(N2N=C(c3ccccc3)CC2c2ccccc2Cl)cc1 (centres undefined)	.	4.6µM	3.3µM	-	.
SMILES	RORg inh	SW480 rereplic	MCF10A rereplic	ELG1 DNA repair	Gal4-VP16 FLuc
CN(C)c1ccc(C=Cc2cnccn2)cc1	.	?	18µM	.	.
COc1cccc([C@@H]2Oc3ccc(OC)cc3C(=O)[C@H]2O)c1	13µM!	?	?	?	?
CCCN1CCN(C(=O)c2c(Cl)cnn2C)CC1	-	-	-	?	-
CCOc1cc(/C=N/O)cc(Br)c1OCc1ccc(Cl)cc1	-	?	11µM	?	-
CC1CC(C)CN(C(=O)C(C)N2CCN(S(=O)(=O)c3ccccc3F)CC2)C1 (centres undefined)	.	-	-	-	.
O=C(CNC(=O)c1ccc(S(=O)(=O)N2CCCC2)cc1)N/N=C/c1ccccc1Cl	?	-	-	-	-
CCN1CCN(c2cc(N3CCc4ccccc4C3)c(F)cc2[N+](=O)[O-])CC1	-	?	?	-	-
CC(C)Oc1ccc(/C=N/NC(N)=S)cc1	5µM	?	?	?	2.8µM
Cc1cc(C)cc(NC(=S)N(CCN2CCCCC2)Cc2ccco2)c1	10µM	-	-	?	-[10 µM]
O=C(N/N=C/c1ccc[nH]1)c1sc2ccccc2c1Cl	0.316µM	-	-	?	0.562µM
CCOc1ccc(Br)cc1S(=O)(=O)NCc1ccncc1	-	-	?	-	-
CN1C/C(=C/c2ccc(B(O)O)cc2)C(=O)/C(=C/c2ccc(B(O)O)cc2)C1	2µM	.	.	.	4.47µM
COc1ccc(-n2nc(C(=O)NCC(=O)NC(C)C)c3ccccc3c2=O)cc1	-	-	-	-	-
CCOC(=S)SCC(=O)Nc1nc(-c2ccccc2)cs1	?	?	21µM	?	?
COc1ccccc1NS(=O)(=O)c1cc(NC(=O)c2ccc(Cl)nc2)ccc1Cl	-	-	18µM	13µM	20µM
CCCn1c(N)c(C(=O)CN(C)CC(=O)Nc2c(Cl)cccc2Cl)c(=O)[nH]c1=O	.	-	-	?	.
CC(=O)N1CCc2cc(S(=O)(=O)NCCC(=O)N3CCc4ccccc4C3)ccc21	?	-	-	23.1µM	-
COC(CN(C(=O)CCl)C(C(=O)NC1CCCCC1)c1ccc(C)cc1)OC (centres undefined)	-	5.8µM	-	-	-
CC(C)c1cc(C(=O)OCC(=O)NC(=O)NCc2ccco2)c(O)c(C(C)C)c1	?	-	16.4µM	-	?
COc1ccc(C(=O)Cn2c(C)nc([N+](=O)[O-])c2Br)cc1	-	-	?	?	?
O=C(NCc1ccco1)c1cc(-c2ccccc2)c(N2CCOCC2)s1	-	-	-	20.6µM	-
Cc1cc2ncn(-c3ncnc4scc(-c5ccccc5)c34)c2cc1C	5.6µM	-	-	-	-
Cc1cc(C(=O)N/N=C/c2ccccn2)n[nH]1	-	-	-	?	-
Cc1ccc2[nH]c(=O)c(CN(C(=O)c3cccs3)c3ccccc3)cc2c1	-	-	-	?	-
CCOC(=O)C1(CCCc2ccccc2)CCN(C(=O)c2cc(C)nn2CC)CC1	-	-	?	?	-
CN(C)CCCN(C(=O)c1ccc(S(=O)(=O)N2CCc3ccccc3C2)cc1)c1nc2ccc(F)cc2s1	?	?	4.6µM	?	11µM
